Data reported in PMC4336329 (PLoS ONE, 2015).
About 14,000 (4.5%) of roughly 310,000 compounds showed an effect of 50% or more. The effect is printed as a negative number. Many of the other results were omitted from the sample, so strong results are more common in it than they were.

biological target: human ether-à-go-go-related gene (hERG) potassium channel (human, UniProt Q12809); experiment: primary screen, population patch clamp on CHO cells stably expressing hERG; higher = less effect of the substance
Sequence (Q12809 whole entry, looked up): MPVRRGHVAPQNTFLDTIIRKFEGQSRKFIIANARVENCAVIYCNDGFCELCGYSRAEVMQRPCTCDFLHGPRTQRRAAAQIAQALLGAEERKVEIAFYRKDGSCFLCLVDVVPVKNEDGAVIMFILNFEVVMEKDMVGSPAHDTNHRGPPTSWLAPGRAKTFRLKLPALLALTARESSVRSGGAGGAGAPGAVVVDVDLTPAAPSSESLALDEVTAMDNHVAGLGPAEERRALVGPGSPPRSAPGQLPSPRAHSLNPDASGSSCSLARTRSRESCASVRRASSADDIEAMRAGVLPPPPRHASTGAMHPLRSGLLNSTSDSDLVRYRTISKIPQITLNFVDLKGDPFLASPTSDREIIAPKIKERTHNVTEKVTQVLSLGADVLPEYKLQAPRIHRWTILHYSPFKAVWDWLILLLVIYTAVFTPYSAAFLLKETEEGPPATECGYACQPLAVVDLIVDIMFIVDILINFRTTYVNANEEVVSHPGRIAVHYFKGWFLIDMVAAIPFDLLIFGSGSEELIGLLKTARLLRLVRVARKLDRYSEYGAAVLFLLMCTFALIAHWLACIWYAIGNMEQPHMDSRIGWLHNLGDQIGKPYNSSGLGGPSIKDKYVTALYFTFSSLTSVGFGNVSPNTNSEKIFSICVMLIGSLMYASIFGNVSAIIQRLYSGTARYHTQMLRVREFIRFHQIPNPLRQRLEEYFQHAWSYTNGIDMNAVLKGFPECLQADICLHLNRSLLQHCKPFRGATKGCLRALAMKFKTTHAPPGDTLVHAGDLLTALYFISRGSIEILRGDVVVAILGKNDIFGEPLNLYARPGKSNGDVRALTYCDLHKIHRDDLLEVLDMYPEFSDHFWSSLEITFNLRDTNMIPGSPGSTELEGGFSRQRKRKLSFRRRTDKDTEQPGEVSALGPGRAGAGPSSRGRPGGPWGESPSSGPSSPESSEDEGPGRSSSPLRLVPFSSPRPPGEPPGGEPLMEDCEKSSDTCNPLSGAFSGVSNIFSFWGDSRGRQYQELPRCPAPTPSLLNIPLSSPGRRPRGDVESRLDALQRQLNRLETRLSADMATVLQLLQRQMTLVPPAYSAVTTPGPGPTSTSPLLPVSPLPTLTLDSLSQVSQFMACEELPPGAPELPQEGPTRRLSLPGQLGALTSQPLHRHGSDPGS
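Note: peak tail current of the secondary pulse compared with the same well before compound.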

Row | SMILES | hERG current change (%, negative = inhibition) at 10uM [%]
1 | COc1ccc(CC2(CO)CCN(S(=O)(=O)N(C)C)CC2)cc1 | 9.82
2 | COc1ccc(CN(C)C(=O)c2ccc(NS(=O)(=O)c3ccc(F)cc3)cc2)c(OC)c1 | 3.52
3 | COc1ccc(C(=O)Nc2cccc(-c3ccc4nncn4n3)c2)cc1OC | 8.84
4 | COc1ccc(F)cc1C(=O)C1CCCN(Cc2cccn2-c2ccccn2)C1 (centres unmarked) | -83.5
5 | COc1ccc(CC(=O)NCC2CCCN(Cc3cccc(SC)c3)C2)cc1 (centres unmarked) | -34.6
6 | Cc1oc(-c2ccc(-c3ccccc3)cc2)nc1CN1CCN(CC(=O)N(C)C)CC1 | -53
7 | Cc1c(NC(=O)c2cccc(F)c2)c(=O)n(-c2ccccc2)n1C | 20.5
8 | COc1ccc(N2C(=O)NC(=O)/C(=C\c3ccc([N+](=O)[O-])s3)C2=O)cc1 | 13.3
9 | O=C(NCc1ccco1)C1CCCN(S(=O)(=O)c2cccc3cccnc23)C1 (centres unmarked) | 0.148
10 | O=C(CN1CCN(Cc2ccc3c(c2)OCO3)CC1)Nc1ccc2c(c1)OCO2 | -72.5
11 | c1ccc(C2c3[nH]c4ccccc4c3CCN2Cc2cccn2-c2ccccn2)nc1 (centres unmarked) | -70.5
12 | Cc1ccc(Nc2nc(N)c3ccccc3n2)cc1Cl.Cl | 9.26
13 | Cc1nc(SCCOc2ccccc2F)[nH]c(=O)c1Cc1ccccc1 | 46.9
14 | O=C(CCc1nc(-c2ccccc2F)no1)NCCN1CCN(Cc2ccccc2)CC1 | -43.2
15 | CCOc1cc(CNCCc2ccc(S(N)(=O)=O)cc2)cc(Cl)c1OCc1ccccc1.Cl | -70.7
16 | CCc1noc(C)c1C(=O)NNC(=O)c1ccccc1 | -1.03
17 | Cc1cc(=O)n2nc(N3CCC(C(=O)NCc4cccc(Cl)c4)CC3)sc2n1 | -43.7
18 | O=C(N/N=C/c1ccc(OC(=O)c2cccc(F)c2)cc1)c1cccnc1 | -69.6
19 | Cc1ccccc1NC(=O)CSc1nnc(CNC(=O)c2ccc3c(c2)OCO3)n1C | 1.34
20 | COc1cc2ccccc2cc1C(=O)N1CCCC(C(F)(F)F)C1 (centres unmarked) | -14.3
21 | COc1cccc(Cn2cc(C)cc(NC(=O)NCc3ccccc3)c2=O)c1 | 11.9
22 | O=C1C2C3C=CC(C2C(=O)N1c1ccc(O)cc1)C1C2C(=O)N(c4ccc(O)cc4)C(=O)C2C31 (centres unmarked) | -10.7
23 | CN(C(=O)COC(=O)C1CCN(S(=O)(=O)c2cccs2)CC1)c1ccccc1 | -14.1
24 | Cc1cnc(NC(=O)CSc2nnc(-c3cccs3)n2C)s1 | -59.4

Row | SMILES | hERG current change (%, negative = inhibition) at 10uM [%]
25 | C/C(=N\NC(=S)NCc1ccccc1)c1ccc(Br)cc1 | 22.8
26 | Cc1cccc(NC(=S)N2CCN(S(=O)(=O)c3ccc(F)cc3)CC2)c1 | 16.7
27 | CN(Cc1cnccn1)C(=O)CC1C(=O)NCCN1Cc1ccc(F)cc1Cl (centres unmarked) | 20
28 | Cc1sc2ncnc(N3CCN(S(=O)(=O)c4ccccc4)CC3)c2c1C | -18.6
29 | Cc1ccc(-n2nc3c(=O)n(CC(=O)NCc4cccs4)nc(C)c3c2C)cc1 | -20.1
30 | C=CCOc1ccccc1CNCc1cccnc1.Cl | 12.6
31 | Cc1ccc(C(C)(C)C)cc1S(=O)(=O)Nc1nc2ccccc2nc1Cl | -33.6
32 | Cc1ccc(/C=C/c2nnc(-c3ccc(C)cc3)o2)cc1 | 11.3
33 | CCCN(CCC)CCCNC(=S)Nc1ccc2nc3n(c(=O)c2c1)CCCCC3 | 6.36
34 | O=C(c1cc(=O)[nH]c2ccc(Br)cc12)N1CCC2(CC1)OCCO2 | 12.6
35 | COCCOC1CCN(C(=O)C2CCC(=O)N(Cc3cccc(F)c3)C2)CC1 (centres unmarked) | 20.1
36 | NC(=O)c1cc(S(=O)(=O)NCc2ccc(F)cc2)cs1 | 3.37
37 | CCn1cc(C2N3CC4(C)CN2CC(C)(C3)C4=O)c2ccccc21 (centres unmarked) | 7.47
38 | O=C(Cn1nnc(-c2ccccc2F)n1)Nc1ccc2c(c1)OCCO2 | 11.3
39 | CC1CC1C(=O)OCC(=O)Nc1ccccc1Oc1ccccc1 (centres unmarked) | 13.9
40 | CCOC(=O)CCc1c(C(=O)OCC)[nH]c(CC)c1C(=O)OCc1ccccc1 | -17.2
41 | CC(C)(C)NC(=O)N1CCC(CO)(Cc2ccccc2Cl)CC1 | -4.82
42 | CCOc1ccc(S(=O)(=O)N2CCN(CC(O)COc3cccc([N+](=O)[O-])c3)CC2)cc1 (centres unmarked) | -65.5
43 | COc1ccc(C(=O)c2c[nH]c(C(=O)NCc3cccnc3)c2)cc1 | -12.7
44 | CC1CCCC(C)N1S(=O)(=O)c1ccc(NC(=O)c2ccccc2C(=O)N2CCOCC2)cc1 (centres unmarked) | -3.57
45 | COc1ccc(CCNC(=O)c2cnc3ccccn3c2=O)cc1 | -22.3
46 | C/C(Cl)=C\Cn1c(O)c(N=NC(N)=S)c2cc(Br)ccc21 | 8.96
47 | O=C(NCc1ccccc1)c1ccc(CS(=O)Cc2ccc(Cl)cc2)o1 (centres unmarked) | -62.5
48 | O=C(c1ccc2c3c(cccc13)CC2)C1CCCN(CC2CC2)C1 (centres unmarked) | -46.3

Row | SMILES | hERG current change (%, negative = inhibition) at 10uM [%]
49 | COCCCNC(=O)c1ccc(NS(C)(=O)=O)cc1 | -2.85
50 | CCOc1ccc2oc(C(=O)N3CCN(Cc4ccccc4)CC3)c(C)c2c1 | -18.4
51 | COc1ccc2oc(C(=O)NCc3ccccc3CN3CCCC3)c(C)c2c1 | -66.1
52 | CCn1c(C(=O)NCCCN2CCc3ccccc3C2)cc2sccc21 | -64
53 | COc1cccc(CN(C)C(=O)c2cc(COc3ccc4ncccc4c3)on2)c1 | -14.8
54 | COc1ccc([C@@H]2[C@H]3C(=O)N(c4cccc(C(F)(F)F)c4)C(=O)[C@H]3ON2C)cc1 | -12.1
55 | COc1ccc(CCN(C)C(=O)C2CCCN(Cc3ccc(OC)c(OC)c3)C2)cc1OC.O=C(O)C(=O)O (centres unmarked) | -3.31
56 | CCOc1cc(NC(=S)NCC(C)C)c(OCC)cc1NC(=O)c1cccs1 | 13.2
57 | CCOC(=O)C(O)(c1ccc(NC(=S)NC(=O)c2ccc(Cl)cc2Cl)c(C)c1)C(F)(F)F (centres unmarked) | 27.4
58 | Cc1cccc(-c2nsc(SCC(=O)c3ccc(Cl)cc3)n2)c1 | 23.3
59 | CC1CN(C(=O)/C=C/c2ccc3c(c2)OCO3)CC(C)O1 (centres unmarked) | -21
60 | Cc1cc(N2CCN(C)CC2)nc2ccc(NC(=O)c3ccc4c(c3)OCO4)cc12 | -62.2
61 | N#CCCNC(=O)Cn1c(COc2ccc(Cl)cc2)nc2ccccc21 | -24.5
62 | COc1ccc(CNc2ncc(-c3ccccc3)n2C)c2ccccc12.O=C(O)C(=O)O | -34.5
63 | CN(C)CCNc1nc2sc3c(c2c(=O)n1-c1ccc(F)cc1)CCCCC3 | -33.3
64 | COc1cccc2c1Oc1ncccc1N(C(=O)CCC(=O)NCc1ccc(F)cc1)C2 | -32.6
65 | CC1(C)CC(=O)c2cc(OCC(=O)NCCCN3CCN(c4ccccc4F)CC3)ccc2O1 | -47.4
66 | CC[C@]12CCCN3CCc4c(n(c5ccccc45)C(=O)C1)C32 (some centres unmarked) | -65.7
67 | COc1cccc(OC(=O)N2CCOCC2)c1 | 8.3
68 | COC(=O)c1c(NC(=O)C2CCC2)sc(C(=O)N(C)C)c1C | 4
69 | O=C(CCCc1c[nH]c2ccccc12)Nc1ncccc1O | 14.7
70 | CC(C)CC(C(=O)NC1CCCC1)N(Cc1cccs1)C(=O)c1snc(C(N)=O)c1N (centres unmarked) | -40.5
71 | CN1C(C(=O)NCc2cccc(C(F)(F)F)c2)CC2Cn3c(nc4cc(Cl)c(Cl)cc43)C21 (centres unmarked) | -73.6
72 | CCOC(=O)C1(CCc2ccccc2)CCN(C(=O)CN2C(=O)CSC2=O)CC1 | -23.3

Row | SMILES | hERG current change (%, negative = inhibition) at 10uM [%]
73 | CCOCCCNC(=O)c1cc2c(=O)n3cccc(C)c3nc2n1C | 12.4
74 | O=C(/C=C/c1ccc(F)cc1)N1CCCN(C(=O)/C=C/c2ccc(F)cc2)CC1 | -75.6
75 | Cc1ccc(S(=O)(=O)NC(C)(C)CSc2nncn2N)cc1 | 9.75
76 | Cl.Cn1nnnc1SCCNCc1ccccc1OCc1ccc(Cl)cc1 | -53.4
77 | CCC(C)[C@H](NC(=O)N1CCn2c1nc1ccccc12)C(=O)NCCc1ccccc1 (some centres unmarked) | -2.42
78 | CCC1(c2ccccc2)NC(=S)N(c2ccc(C)cc2)N1 (centres unmarked) | 22
79 | O=C(CCC(=O)N(CC(=O)NC1CCCC1)c1ccc(F)cc1)Nc1nccs1 | 4.37
80 | CCc1cc(C(=O)OC)c(NC(=O)CSc2nccn2C)s1 | -56.9
81 | CC1CCN(S(=O)(=O)c2cc(F)ccc2CN2C(=O)c3cccnc3C2=O)CC1 | -60.4
82 | Cc1cccc(N2CCN(C(=O)C3COc4ccccc4O3)CC2)c1C (centres unmarked) | -17.4
83 | COc1ccc(C2=NOC(Cn3nc(C(=O)NCc4ccc(OC(F)(F)F)cc4)cc3-c3ccccc3)C2)cc1 (centres unmarked) | -3.95
84 | COc1cc(/C=N/N2CCN(c3ccc(Cl)cc3)CC2)cc(OC)c1OC(C)=O | 9.63
85 | Cc1nn(C(=O)CN2C(=O)c3ccccc3C2=O)c(C)c1Br | 5.28
86 | CCc1ccc(NC(=O)CSc2nnc(C3CC3)n2CC2CCCO2)cc1 (centres unmarked) | -22.4
87 | CCCOC(=O)c1cccc(NC(=O)C(C)(C)C)c1 | 1.43
88 | CCOC(=O)C1=C(COC(=O)c2cccnc2Cl)NC(=O)NC1C (centres unmarked) | 6.19
89 | CCN(CC(=O)NCc1cccs1)S(=O)(=O)c1ccc(NC(C)=O)cc1 | -7.22
90 | CC(Cc1ccccc1Sc1ccccc1)N(C)C.O=C(O)/C=C\C(=O)O (centres unmarked) | -69.5
91 | COc1ccc(NC(=O)NNC(=O)C(C)Oc2ccc3ccccc3c2)cc1 (centres unmarked) | 8.34
92 | COc1ccc(-c2sc(Nc3ccccc3)n[n+]2C)c(C)c1C.[Cl-] | -1.19
93 | Cc1nn(-c2ccc(N3CCCCC3)nn2)c(C)c1CCC(=O)Nc1cccc(F)c1 | -19
94 | Cn1c(SCC(=O)N/N=C/C=C\c2ccco2)nc2ccccc21 | -50.6
95 | N#CCc1c(C#N)c(N)nc(N2CCN(c3ccc(F)cc3)CC2)c1C#N | -63.9
